# According to PubChem BioAssay (NCATS):
# “And” between values parts separate entries of the source, which are not always exact repeats. Identical values can stand only once. Records with an inconclusive call do not appear. A call without a number means that no potency is given here. Unmarked numbers belong to inactive results. The source made the active and inactive calls. Calls come from the whole dose curve; as a rule, active = well fitted inhibition curve with a large enough effect; inconclusive = small, poorly fitted or top-dose-only effect; inactive = flat fitted curve, though single readings scatter.
# Columns and labels:
# [1] = test system: P94_40; test: qHTS profiling for inhibitors of Plasmodium falciparum proliferation (AID 504749); note: potency is the fitted concentration of half-maximal effect; details: P. falciparum in erythrocytes, SYBR Green DNA, 72 h; series mostly up to 28.7 µM
# Summary of the method: (§1)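 P. falciparum-infected erythrocytes (0.3% parasitemia, 2.5% hematocrit) incubated with compound 72 h at 37 C, 5% CO2. Parasite DNA detected by SYBR Green after lysis, overnight at room temperature; normalised to 0.29 uM artemisinin and DMSO.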
# [2] = test system: PAD; test: as above; details: P. falciparum in erythrocytes, SYBR Green DNA, 72 h; series mostly up to 28.7 µM
# Summary of the method: as §1
# [3] = test system: PC15; test: as above; details: P. falciparum in erythrocytes, SYBR Green DNA, 72 h; series mostly up to 28.7 µM
# Summary of the method: as §1
# [4] = test system: PC26; test: as above; details: P. falciparum in erythrocytes, SYBR Green DNA, 72 h; series mostly up to 28.7 µM
# Summary of the method: as §1
# [5] = test system: PC49; test: as above; details: P. falciparum in erythrocytes, SYBR Green DNA, 72 h; series mostly up to 28.7 µM
# Summary of the method: as §1
# [6] = test system: SC27B; test: as above; details: P. falciparum in erythrocytes, SYBR Green DNA, 72 h; series mostly up to 28.7 µM
# Summary of the method: as §1
# [7] = test system: TAB109; test: as above; details: P. falciparum in erythrocytes, SYBR Green DNA, 72 h; series mostly up to 28.7 µM
# Summary of the method: as §1
# [8] = test system: TAB113; test: as above; details: P. falciparum in erythrocytes, SYBR Green DNA, 72 h; series mostly up to 28.7 µM
# Summary of the method: as §1
# [9] = test system: TAB165; test: as above; details: P. falciparum in erythrocytes, SYBR Green DNA, 72 h; series mostly up to 28.7 µM
# Summary of the method: as §1
# [10] = test system: W2; test: as above; details: P. falciparum in erythrocytes, SYBR Green DNA, 72 h; series mostly up to 28.7 µM
# Summary of the method: as §1
# [11] = test system: CRL-7250; test: Cytotoxic Profiling of Annotated Libraries Using Quantitative High-Throughput Screening (AID 1296008); details: Five cell lines viability, CellTiter-Glo ATP luminescence, 48-72 h; max response: hits give low values
# Summary of the method: (§2)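 Cells exposed to compounds for 48 or 72 hr at 37 degrees Celsius. Viability read as ATP-coupled luminescence with CellTiter-Glo after 10 min at room temperature.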
# [12] = test system: HEK293; test: as above; details: Five cell lines viability, CellTiter-Glo ATP luminescence, 48-72 h; max response: hits give low values
# Summary of the method: as §2
# [13] = test system: HaCat; test: as above; details: Five cell lines viability, CellTiter-Glo ATP luminescence, 48-72 h; max response: hits give low values
# Summary of the method: as §2
# [14] = test system: KB-3-1; test: as above; details: Five cell lines viability, CellTiter-Glo ATP luminescence, 48-72 h; max response: hits give low values
# Summary of the method: as §2
# [15] = test system: NIH3T3; test: as above; details: Five cell lines viability, CellTiter-Glo ATP luminescence, 48-72 h; max response: hits give low values
# Summary of the method: as §2
# [16] = test system: HACAT; test: qHTS assay to identify novel small-molecules to repurpose for Merkel cell carcinoma treatment (AID 1296009); details: MCC and control cell lines, CellTiter-Glo viability, 72 h; at 44.8 µM (top of the series) unless noted
# Summary of the method: (§3)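 Cells were treated for 72 hr at 37 degree celsius with compounds in 8- or 11-point dose response. Viability was read by CellTiter-Glo luminescence, normalized to no-cell (cytotoxicity) and DMSO controls.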
# [17] = test system: HEK293T; test: as above; details: MCC and control cell lines, CellTiter-Glo viability, 72 h; at 44.8 µM (top of the series) unless noted
# Summary of the method: as §3
# [18] = test system: MCC-13; test: as above; details: MCC and control cell lines, CellTiter-Glo viability, 72 h; series mostly up to 46 µM
# Summary of the method: as §3
# [19] = test system: MKL-1; test: as above; details: MCC and control cell lines, CellTiter-Glo viability, 72 h; series mostly up to 46 µM
# Summary of the method: as §3
# [20] = test system: MCC-26; test: as above; details: MCC and control cell lines, CellTiter-Glo viability, 72 h; series mostly up to 46 µM
# Summary of the method: as §3
# Note: nearly all actives have a fitted effect of over 60% in size.
compound,measurement,setting,value
O=C1c2ccccc2C(=O)C1c1ccccc1,Potency,[1],inactive
same,Potency,[2],inactive
same,Potency,[3],inactive
same,Potency,[4],inactive
same,Potency,[5],inactive
same,Potency,[6],inactive
same,Potency,[7],inactive
same,Potency,[8],inactive
same,Potency,[9],inactive
same,Potency,[10],inactive
same,max response,[11],-3.39%
same,outcome,[12],inactive
same,outcome,[13],inactive
same,max response,[14],-18.6%
same,outcome,[15],inactive
same,outcome,[16],inactive
same,outcome,[17],inactive
same,Potency,[18],inactive
same,Potency,[19],inactive
Cc1ccc(C(=O)C(C)CN2CCCCC2)cc1 (configuration not stated),Potency,[5],inactive
same,Potency,[6],inactive
same,Potency,[10],6.01 µM (active)
same,max response,[11],-2.76% and -2.03%
same,max response,[12],0.201%
same,outcome,[13],inactive; activator
same,max response,[14],7.56% and -13.6% and 2.39%
same,max response,[15],-4.42%
same,outcome,[15],inactive
same,outcome,[16],inactive; activator
same,Potency,[18],inactive
same,Potency,[20],inactive
same,Potency,[19],inactive
NC[C@H]1O[C@H](O[C@H]2[C@H](O)[C@@H](O[C@H]3O[C@H](CO)[C@@H](O)[C@H](N)[C@H]3O)[C@H](N)C[C@@H]2N)[C@H](N)[C@@H](O)[C@@H]1O,max response,[11],-9.82%
same,max response,[12],-0.173%
same,outcome,[13],inactive
same,max response,[14],-1.35% and -3.36%
same,max response,[15],1.61%
same,outcome,[16],inactive [at 17.4 µM]
same,Potency,[18],inactive
same,Potency,[20],inactive
same,Potency,[19],inactive
C[C@H](O)C(=O)Nc1c(I)c(C(=O)NC(CO)CO)c(I)c(C(=O)NC(CO)CO)c1I,Potency,[1],inactive
same,Potency,[2],inactive
same,Potency,[3],inactive
same,Potency,[4],inactive
same,Potency,[5],inactive
same,Potency,[6],inactive
same,Potency,[7],inactive
same,Potency,[8],inactive
same,Potency,[9],inactive
same,Potency,[10],inactive
same,outcome,[11],inactive
same,max response,[12],-5.81%
same,outcome,[13],inactive
same,max response,[14],3.55%
same,max response,[15],-5.03%
same,outcome,[16],inactive
same,Potency,[18],inactive
same,Potency,[20],inactive
same,Potency,[19],inactive
Cc1c(N(C)CS(=O)(=O)O)c(=O)n(-c2ccccc2)n1C,Potency,[1],inactive
same,Potency,[2],inactive
same,Potency,[3],inactive
same,Potency,[4],inactive
same,Potency,[5],inactive
same,Potency,[6],inactive
same,Potency,[7],inactive
same,Potency,[8],inactive
same,Potency,[9],inactive
same,Potency,[10],inactive
same,outcome,[11],inactive
same,outcome,[12],inactive
same,outcome,[13],inactive
same,max response,[14],16.1%
same,outcome,[15],inactive
same,outcome,[16],inactive
same,outcome,[17],inactive
same,Potency,[18],inactive
same,Potency,[19],inactive
CN1[C@@H]2CC[C@H]1CC(OC(=O)c1c[nH]c3ccccc13)C2 (some centres not stated),max response,[11],-2.71%
same,outcome,[11],inactive
same,max response,[12],4.73%
same,outcome,[12],inactive
same,max response,[13],0.428%
same,outcome,[13],inactive
same,max response,[14],-8.86% and -5.38%
same,outcome,[15],inactive
same,outcome,[16],inactive
same,outcome,[17],inactive
same,Potency,[18],inactive
same,Potency,[20],inactive
same,Potency,[19],inactive
